From PubChem BioAssay AID504339 (National Center for Advancing Translational Sciences (NCATS), 2011)
The whole screen tested about 390,000 compounds, of which about 17,000 (4.4%) were called active. Not shown: some 8% with an inconclusive outcome. The call rests on the fitted dose curve; in most records, active means well fitted inhibition curve with a large enough effect; inconclusive means small, poorly fitted or top-dose-only effect; inactive means no such curve, though single readings can be large or run the other way. Shown is part of a subset that was picked to be rich in actives. Where a call stands in place of a potency, no number is given.

biological target: Lysine-specific demethylase 4A (Homo sapiens) (UniProt O75164); experiment: qHTS Assay for Inhibitors of JMJD2A-Tudor Domain; conditions: AlphaScreen JMJD2A-Tudor / H3K4me3 peptide binding; series mostly up to 114 µM; further: nearly all actives have a fitted effect of over 50% in size
Sequence (O75164 whole entry, looked up, the tested form may be a part): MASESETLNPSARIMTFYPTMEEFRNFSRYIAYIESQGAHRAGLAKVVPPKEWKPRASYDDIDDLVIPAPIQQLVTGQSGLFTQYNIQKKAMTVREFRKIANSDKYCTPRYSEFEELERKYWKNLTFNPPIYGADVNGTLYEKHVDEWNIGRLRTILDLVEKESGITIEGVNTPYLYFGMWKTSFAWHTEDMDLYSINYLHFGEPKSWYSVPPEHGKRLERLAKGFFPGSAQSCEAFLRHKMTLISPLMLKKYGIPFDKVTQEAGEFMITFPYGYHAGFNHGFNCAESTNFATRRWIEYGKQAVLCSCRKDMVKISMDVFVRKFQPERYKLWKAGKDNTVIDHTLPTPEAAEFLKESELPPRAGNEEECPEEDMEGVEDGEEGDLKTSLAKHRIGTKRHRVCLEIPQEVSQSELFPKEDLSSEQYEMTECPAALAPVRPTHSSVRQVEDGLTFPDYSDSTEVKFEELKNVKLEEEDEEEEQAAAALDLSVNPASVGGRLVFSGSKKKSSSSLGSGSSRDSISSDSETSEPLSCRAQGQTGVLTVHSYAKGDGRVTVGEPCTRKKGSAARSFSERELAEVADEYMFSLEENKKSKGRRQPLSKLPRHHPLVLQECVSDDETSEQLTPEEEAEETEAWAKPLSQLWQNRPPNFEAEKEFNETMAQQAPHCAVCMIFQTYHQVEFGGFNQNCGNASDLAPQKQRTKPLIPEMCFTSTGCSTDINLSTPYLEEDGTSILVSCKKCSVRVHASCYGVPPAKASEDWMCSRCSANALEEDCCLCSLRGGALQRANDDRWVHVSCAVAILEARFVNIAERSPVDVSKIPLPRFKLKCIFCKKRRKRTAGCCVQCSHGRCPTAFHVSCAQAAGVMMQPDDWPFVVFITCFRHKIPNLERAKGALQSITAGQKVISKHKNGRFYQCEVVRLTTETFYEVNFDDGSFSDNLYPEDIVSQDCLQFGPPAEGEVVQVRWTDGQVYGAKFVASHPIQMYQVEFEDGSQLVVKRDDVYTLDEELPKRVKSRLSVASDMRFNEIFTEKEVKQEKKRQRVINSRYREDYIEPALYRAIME
Potency means the concentration at half of the fitted maximal effect.

SMILES	Potency
Cc1ccc(CNC(=O)CCc2c(C)nn(-c3ccc(N4CCCC4)nn3)c2C)cc1	inactive
N#C/C(=C(\O)C(F)(F)F)c1nnc2n1CCCCC2	inactive
CCCN(CCC)C(=O)C1CCCN(c2ncnc3c2nc2n3CCCCC2)C1 (stereo not drawn)	inactive
CCN1CCC2(CC1)N=C(c1ccc(F)cc1)C(=S)N2C(=O)c1ccc(C)cc1	31.6 µM (active)
COc1ccc(OC)c(NC(=O)CN2CCCN(Cc3cc(C)ccc3C)S2(=O)=O)c1	inactive
CCN(CC)c1cc(NC2CCCCC2)c2c3c(onc13)-c1ccccc1C2=O	8.91 µM (active)
CCOc1ccccc1C(=O)NCc1ccc2c(c1)CCN2C(=O)c1ccc(F)cc1	inactive
COc1ccc(C)cc1N(C)C(=O)c1c(C)oc2ncnc(N3CCOCC3)c12	inactive
CCOC(=O)c1c(S(=O)(=O)N2CCC(C(=O)NCc3ccccc3OC)CC2)c(C)n(C)c1C	inactive
Cc1nn(-c2ccc(N3CCCCC3)nn2)c(C)c1CCC(=O)NCc1ccccc1F	inactive
COc1ccc(-c2cc(C(=O)N(C)CC(=O)Nc3ccccc3Cl)c3ccccc3n2)cc1OC	inactive
O=S(=O)(c1ccc2c(c1)OCCCO2)N1CCN(S(=O)(=O)c2c(F)cccc2F)CC1	inactive
CCOc1ccccc1NC(=O)Cn1c(=O)n(Cc2ccccc2)c(=O)c2c(C)c(C(=O)N(C)C)sc21	inactive
Cc1ccc2nc(/C(C#N)=C/c3ccc(-c4ccc(C(=O)OC(C)C)cc4)o3)[nH]c2c1	inactive
Cc1cc(/C=C2/SC(=O)N(CC(=O)N3CCCC3)C2=O)c(C)n1C	inactive
Cc1cc(=O)n(C)c(=O)n1CCCNc1ccccc1	7.94 µM (active)
COc1ccc2cc(CNc3ccc(OC)c(OC)c3)c(=O)n(CC(=O)Nc3ccccc3F)c2c1	inactive
COc1cc(OC)c(N(C)C(=O)c2cc3c(=O)oc4ccccc4c3s2)cc1Cl	inactive
Cc1[nH]c2ccccc2c1C(c1ccccc1)c1cccs1 (stereo not drawn)	inactive
Cc1ccc(C)c(Nc2nnc(-c3ccc(C)c(S(=O)(=O)N4CCCCC4)c3)c3ccccc23)c1	inactive
CCN(CC)/[N+]([O-])=N/Oc1cc(O/[N+]([O-])=N/N2CCCC2CO)c([N+](=O)[O-])cc1[N+](=O)[O-] (stereo not drawn)	20 µM (active)
C=CCc1ccc(OCC(O)CN2CCN(Cc3ccccc3)CC2)c(OC)c1 (stereo not drawn)	inactive
O=C1c2ccccc2C(=O)N1CCCc1nc(-c2ccccc2)no1	inactive
